# Compound activity as filed in PubChem.
# A selection: hits, their analogues and other compounds. The true share with any hit is near 7%.
# PI5P4K alpha inh: PI5P4K alpha (human) kinase inhibition; P48426; PI5P4Kalpha enzyme, ADP-Glo luminescence, 60 min; hits give low values; max response, %; hit rate 1.2% among 330,000; active = max response of -50% or lower; inconclusive = between -30% and -50%; inactive = -30% or higher; also: value at the top dose of about 77 µM; % is scaled to controls: 0 for no effect and ±100 for the full control effect
#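 Controls without substrate or without enzyme flank wells where PI5P4Kalpha converts substrate using 5 microM ATP (final). Incubation lasts 60 minutes at room temperature; ADP formed is read by ADP-Glo luminescence.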
# GCN5L2 inh: GCN5L2 (KAT2A) acetyltransferase inhibition; GCN5L2 HAT assay, ThioGlo1 CoA-SH fluorescence; Potency, µM (titrated, usually from 58.9 µM), for inactives: at the top dose activity change, negative = inhibition, actives largely listed as inhibitors; hit rate 0.21% among 390,000; also: potency is read from the fitted curve at half-maximal effect; % is scaled to controls: 0 for no effect and ±100 for the full control effect
# Target sequence (Q92830 whole entry, looked up): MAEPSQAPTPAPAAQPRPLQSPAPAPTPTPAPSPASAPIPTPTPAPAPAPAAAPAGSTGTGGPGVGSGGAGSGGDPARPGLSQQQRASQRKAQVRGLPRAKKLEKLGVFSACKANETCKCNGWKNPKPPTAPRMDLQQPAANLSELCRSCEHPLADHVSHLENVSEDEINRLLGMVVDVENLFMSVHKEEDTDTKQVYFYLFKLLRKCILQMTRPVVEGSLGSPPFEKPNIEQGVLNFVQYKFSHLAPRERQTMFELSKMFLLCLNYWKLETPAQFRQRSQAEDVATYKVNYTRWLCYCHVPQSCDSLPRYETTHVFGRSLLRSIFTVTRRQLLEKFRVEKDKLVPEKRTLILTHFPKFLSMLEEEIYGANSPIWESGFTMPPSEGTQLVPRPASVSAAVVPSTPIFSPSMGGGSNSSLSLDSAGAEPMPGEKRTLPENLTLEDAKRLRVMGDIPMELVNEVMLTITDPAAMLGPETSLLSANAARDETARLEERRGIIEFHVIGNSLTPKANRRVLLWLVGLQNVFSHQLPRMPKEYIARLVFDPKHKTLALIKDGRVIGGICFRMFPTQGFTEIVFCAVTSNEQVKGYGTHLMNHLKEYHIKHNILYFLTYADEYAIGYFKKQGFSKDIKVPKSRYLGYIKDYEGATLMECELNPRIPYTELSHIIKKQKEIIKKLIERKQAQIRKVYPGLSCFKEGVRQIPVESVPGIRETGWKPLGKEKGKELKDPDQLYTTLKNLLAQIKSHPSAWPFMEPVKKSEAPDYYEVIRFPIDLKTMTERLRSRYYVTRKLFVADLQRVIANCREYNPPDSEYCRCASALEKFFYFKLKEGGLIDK
#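 Free CoA generated was detected with ThioGlo1 (50uM) fluorescence at Ex340nm/Em540nm, read immediately and after 20 min at room temperature. Enzyme, 20 nM in HEPES pH 7.5 buffer, saw compounds 15 min before adding 75uM H3(1-25) peptide and 70uM acetyl-CoA.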
# HP1b chromo inh: HP1-beta chromodomain-methylated histone interaction inhibition; Potency, µM (series often up to 114 µM), without a hit: at the top dose activity change, negative = inhibition, usual class: inhibitors; hit rate 0.56% among 390,000; AlphaScreen HP1-beta / biotin-H3K9me3 peptide binding; P83916; also: potency is read from the fitted curve at half-maximal effect; nearly all actives have a fitted effect of over 70% in size
#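 AlphaScreen: HP1-beta (50 nM) preformed 30 min with biotin-H3(1-18)K9me3 peptide (50 nM) in PBS pH 7.4, 0.01% Tween-20. Compound added for 30 min at RT, then streptavidin donor/nickel chelate acceptor beads (10 ug/mL) for 30 min.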
# PLK1 PBD inh: inhibitors of human PLK1 polo-box domain binding; AID 720504; P53350; Plk1 PBD binding of FITC phosphopeptide, fluorescence polarization; hit rate 2.8% among 360,000; Potency, µM, inactives show max response, negative = inhibition, usual class: inhibitors; also: potency is read from the fitted curve at half-maximal effect; series mostly up to about 57 µM; % is scaled to controls: 0 for no effect and ±100 for the full control effect; nearly all actives have a fitted effect of over 65% in size
# JMJD2A Tudor: inhibitors of human JMJD2A Tudor domain; AlphaScreen JMJD2A-Tudor / H3K4me3 peptide binding; Potency, µM (doses to about 114 µM), inactives show at the top dose activity change, negative = inhibition, actives largely listed as inhibitors; hit rate 4.4% among 390,000; also: potency is read from the fitted curve at half-maximal effect; % is scaled to controls: 0 for no effect and ±100 for the full control effect; nearly all actives have a fitted effect of over 50% in size
# BAZ2B block: blocks human BAZ2B; AlphaScreen BAZ2B-H3K14Ac peptide displacement; Potency, µM (series often up to 114 µM), without a hit: top-dose activity change, negative = inhibition, actives largely listed as inhibitors; Q9UIF8; AID 504333; hit rate 4.4% among 360,000; also: potency is read from the fitted curve at half-maximal effect; % is scaled to controls: 0 for no effect and ±100 for the full control effect; nearly all actives have a fitted effect of over 60% in size
#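 AlphaScreen luminescence quantifies BAZ2B engagement of H3K14Ac peptide; the protein and biotinylated peptide are both at 50 nM final, buffer PBS pH 7.4 with 0.01% Tween-20, all steps at room temperature.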
# An asterisk follows results filed as active; ? = inconclusive; . = no result shown; ! = not confirmed by another sample; [ ] = dose if it differs, or a comment. Unless noted, calls follow the shape of the dose curve; as a rule, active = well fitted curve in the direction sought with a large enough effect; inconclusive = small, poorly fitted or top-dose-only effect, or another doubt; inactive = no such curve, though single readings can be large; an effect the other way counts as inactive or inconclusive.
SMILES,PI5P4K alpha inh,GCN5L2 inh,HP1b chromo inh,PLK1 PBD inh,JMJD2A Tudor,BAZ2B block
COc1ccc(C(=O)CCN2CCc3cc(OC)c(OC)cc3C2)cc1,-1.0,-0.6%,25.0%,26.7µM*,-16.0%,-24.1%
COc1ccc(N2CCN(C(=O)c3ccc(C(C)(C)C)cc3)CC2)cc1,-0.4,-2.9%,?,-3.3%,56.2µM*,44.7µM*
CCOc1ccc(Br)cc1C1C(C(=O)OC)=C(N)Oc2cc(N(C)C)ccc21 (configuration not stated),22.1,-8.6%,?,7.8%,50.1µM*,?
Cc1ccc(C)c(S(=O)(=O)/N=C(/Nc2ccccc2)c2ccccc2)c1,0.8,-9.3%,40.5%,0.8%,-15.2%,.
O=C1CCc2cc(S(=O)(=O)Nc3cc(F)cc(Cl)c3)c(F)cc2N1,.,.,.,.,-17.7%,.
CCOC(=O)c1sc(N)nc1-c1ccccc1,-3.4,-5.1%,7.2%,26.7µM*,-26.9%,-1.8%
Cc1cccc(NC(=S)N/N=C/c2ccc([N+](=O)[O-])s2)c1,-14.0,-23.9%,?,-5.0%,56.2µM*,10µM*
O=C1NC(=O)C(c2ccc(Cl)cc2Cl)N1 (configuration not stated),-2.0,.,-6.3%,-2.7%,1.4%,.
COCCNC(=O)CN(Cc1ccc2c(c1)OCO2)C(=O)CCC(=O)Nc1nccs1,?,-20.1%,-7.8%,3.36µM*,28.2µM*,8.3%
Cc1cc(-c2nnc(SCC(=O)Nc3cccc(Cl)c3)n2N)n[nH]1,-4.9,-10.8%,44.5%,-4.6%,-2.3%,56.2µM*
COc1ccccc1-c1sc2cc3c(cc2c1C#Cc1cncn1C)OCO3,-0.8,-8.0%,-29.5%,-6.2%,20µM*,.
COc1ccc(-n2nnnc2SCC(=O)Nc2c(C)n[nH]c2C)cc1,1.0,-5.2%,15.3%,1.5%,-15.8%,.
COc1ccc(C(=S)N(C)C)cc1OC,-12.1,9.9%,?,18.9µM*,-14.3%,-16.1%
Cc1sc(N)c(C(=O)c2ccccc2Cl)c1C,-4.7,-1.9%,?,-25.4%,?,44.7µM*
Cc1ccc(Cn2cc(CCC(=O)NC3CCC(C)CC3)c3ccccc32)cc1 (configuration not stated),.,-7.3%,34.7%,.,-11.0%,-22.2%
CC1CCN(CC(=O)Nc2ccc(S(=O)(=O)N3CCC(C)CC3)cc2)CC1,-8.5,-2.8%,?,5.1%,0.794µM*,?
N#CC1C(=O)c2ccccc2C1c1ccccc1 (configuration not stated),-17.5,.,-18.4%,29.9µM*,?,.
O=C(Nc1cccc2ccccc12)NC1CCCCC1,-5.7,-1.8%,17.7%,-6.3%,-6.3%,-14.0%
COc1cc(NC(=O)C2CCN(S(=O)(=O)c3ccc4c(c3)oc(=O)n4C)CC2)cc(OC)c1,.,2.4%,14.4%,.,-9.3%,-14.3%
CN(C)c1ccnc(C(=O)O)c1,-1.9,-3.8%,1.2%,-0.3%,0.708µM*,22.4µM*
CCOc1ccc(OCC)c(NS(=O)(=O)c2c(C(=O)N3CCCCCC3)c(C)n(C)c2C)c1,.,7.4%,12.4%,.,-30.0%,?
CCn1c(SCC(=O)NC2CCCCC2)nnc1-c1cccs1,.,0.7%,32.6%,-5.7%,2.0%,-4.8%
CCOc1ccccc1NC(=O)c1nn(-c2ccc(OC)cc2)c(=O)c2c1c1ccccc1n2C,.,-5.9%,24.4%,.,-5.0%,.
O=C(COC(=O)c1ccc(S(=O)(=O)NCc2ccco2)cc1)Nc1ccccc1,-7.0,1.3%,14.8%,-7.4%,-6.2%,9.5%
CC(C)(C)OC(=O)[C@H](Cc1ccccc1)NC(=O)c1nc[nH]c1C(=O)N1CCN(c2ccccc2)CC1,-0.8,-8.9%,?,21.2µM*,?,-2.6%
SMILES,PI5P4K alpha inh,GCN5L2 inh,HP1b chromo inh,PLK1 PBD inh,JMJD2A Tudor,BAZ2B block
CCCCN(C)C(=O)C1CCN(CCCc2ccccc2)CC1,-0.9,-6.3%,?,-6.3%,8.91µM*,56.2µM*
CCOC(=O)c1c(NC(=S)NCC2CCCO2)sc(C)c1C (configuration not stated),-10.5,-19.0%,?,11.9µM*,?,.
O=C(Cc1cc(=O)oc2cc(O)ccc12)NCC1CCC(C(=O)O)CC1 (configuration not stated),-5.8,28.2µM*,77.4%,-14.8%,?,-1.5%
CCOc1cc(/C=N/NC(=O)c2cc(C3CC3)[nH]n2)ccc1O,3.2,-7.6%,-1.2%,-7.8%,50.1µM*,-26.9%
O=S(=O)(Nc1cccc2cccnc12)c1ccc2ccccc2c1,.,.,20.9%,.,-8.9%,.
COc1ccc(N=Cc2c(O)n(-c3cccc(C)n3)c(=O)c3ccccc23)cc1,-5.5,-11.1%,20.0%,-5.9%,-0.4%[57.1 µM],-32.9%
Clc1ccc(CNc2ncnc3nc[nH]c23)cc1,.,.,20.8%,.,-3.5%,.
Cc1nc2sccn2c(=O)c1S(=O)(=O)NCC1CCN(Cc2ccc(Cl)cc2)CC1,0.6,.,.,3.2%,.,.
Cn1c(-c2ccccc2)cc(=O)cc1-c1ccccc1,2.1,.,.,-7.9%,.,.
CCc1cccc(C)c1Nc1c(-c2ccc(N(C)C)cc2)nc2cnccn12,.,-18.5%,?,.,39.8µM*,15.8µM*
O=C(C1COc2ccccc2O1)N1CCc2ccccc21 (configuration not stated),.,-16.2%,?,?,79.4µM*,44.7µM*
CCCc1cc(-c2n[nH]c(=S)n2C(C)c2ccccc2)cs1 (configuration not stated),.,0.1%,-4.2%,-10.1%,-31.2%,-35.9%
N#CC1=C2C=CC=CN2CC1=O,-8.6,-8.7%,-23.1%,-8.2%,8.91µM*,50.1µM*
COc1cc(-c2n[nH]c(=S)n2-c2ccc(Br)cc2)cc(OC)c1OC,-10.7,-3.5%,15.1%,-6.9%,50.1µM*,-1.0%
CC(C)c1cccc(-c2csc(C(C)(O)c3ccncc3)n2)c1 (configuration not stated),22.4,.,.,-4.6%,.,.
CSc1ccc(CN2CCN(C(=O)c3ccncc3)CC2)cc1,-0.1,0.8%,-0.7%,-18.2%,-5.6%,-12.5%
CCOC(=O)c1csc(N/N=C2\CCCc3ccccc32)n1,-2.6,-3.7%,21.0%,?,?,?
CC(C)C[C@@H]1COc2cccc(N3CCSCC3)c2S(=O)(=O)N1,-0.2,.,.,-5.2%,.,.
Cc1cccc(NCc2nnc(-c3ccccc3)o2)c1C,-4.6,-3.5%,-13.3%,?,79.4µM*,-6.7%
CC(C)Cn1c(-c2csc(C(C)C)c2)n[nH]c1=S,-15.4,14.0%,-10.3%,0.0%,?,-34.4%
